# Test results from publication PMC8384837, “Expanding the binding specificity for RNA recognition by a PUF domain”.
# Tests used:
# Assay in all cases: yeast three-hybrid, YBZ-1, SC-Leu-His + 0.5 mM 3-AT, 4 days
# Conditions in all cases: tags: N-Gal4 AD-HA kept; label: inside an RPR1-promoter hybrid RNA with tandem MS2 sites; ssRNA
# PUM1 PUF domain R7-RRQ = PUM1 PUF domain R7-RRQ (Homo sapiens, UniProt Q14671 828-1176, S1079R;N1080R;E1083Q)
# How it was run: (§1)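 Repeat regions from input (SC-Leu) and selection (SC-Leu-His + 0.5 mM 3-AT) plates were PCR-amplified and Illumina-sequenced after four days of growth. The cells were strain YBZ-1 with a LexA–MS2 coat fusion and a HIS3 reporter, co-expressing Pumilio-1 PUF domain libraries and matching RNA elements from a centromeric plasmid. The interaction score is the log change in variant frequency from input to selection, taken in log2 with a pseudocount of 1 for absent variants.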
# PUM1 PUF domain R7-GCL = PUM1 PUF domain R7-GCL (Homo sapiens, UniProt Q14671 828-1176, S1079G;N1080C;E1083L)
# How it was run: as §1
# PUM1 PUF domain R7-KSS = PUM1 PUF domain R7-KSS (Homo sapiens, UniProt Q14671 828-1176, S1079K;N1080S;E1083S)
# How it was run: as §1
# PUM1 PUF domain R7-KRA = PUM1 PUF domain R7-KRA (Homo sapiens, UniProt Q14671 828-1176, S1079K;N1080R;E1083A)
# How it was run: as §1
# PUM1 PUF domain R3-RSP = PUM1 PUF domain R3-RSP (Homo sapiens, UniProt Q14671 828-1176, C935R;R936S;Q939P)
# How it was run: as §1
# PUM1 PUF domain R1-TGE = PUM1 PUF domain R1-TGE (Homo sapiens, UniProt Q14671 828-1176, S863T;R864G;Q867E)
# How it was run: as §1
# PUM1 PUF domain R1-RQE = PUM1 PUF domain R1-RQE (Homo sapiens, UniProt Q14671 828-1176, S863R;R864Q;Q867E)
# How it was run: as §1
# PUM1 PUF domain R1-KCT = PUM1 PUF domain R1-KCT (Homo sapiens, UniProt Q14671 828-1176, S863K;R864C;Q867T)
# How it was run: as §1
# PUM1 PUF domain R1-TLE = PUM1 PUF domain R1-TLE (Homo sapiens, UniProt Q14671 828-1176, S863T;R864L;Q867E)
# How it was run: as §1
# PUM1 PUF domain R5-KSM = PUM1 PUF domain R5-KSM (Homo sapiens, UniProt Q14671 828-1176, C1007K;R1008S;Q1011M)
# How it was run: as §1
# PUM1 PUF domain R1-YTR = PUM1 PUF domain R1-YTR (Homo sapiens, UniProt Q14671 828-1176, S863Y;R864T;Q867R)
# How it was run: as §1
# PUM1 PUF domain R4-SRI = PUM1 PUF domain R4-SRI (Homo sapiens, UniProt Q14671 828-1176, N971S;H972R;Q975I)
# How it was run: as §1
# PUM1 PUF domain R4-GWP = PUM1 PUF domain R4-GWP (Homo sapiens, UniProt Q14671 828-1176, N971G;H972W;Q975P)
# How it was run: as §1
sequence,measurement,setting,value
GGCUAGAACUAGUGGAUCCCCCGGCGCCCGGCGGCUCGAGCCCGGGUAAGUUUAAAUAGUCUGCAUGCCGCCGGGCGCCAUGCCUGCAGGUCGACUCUAGAAAACAUG,binding signal,PUM1 PUF domain R7-RRQ,5.4 log2 enrichment (interaction score)
same,binding signal,PUM1 PUF domain R7-GCL,2.65 log2 enrichment (interaction score)
same,binding signal,PUM1 PUF domain R7-KSS,4.3 log2 enrichment (interaction score)
same,binding signal,PUM1 PUF domain R7-KRA,3.25 log2 enrichment (interaction score)
GGCUAGAACUAGUGGAUCCCCCGGCGCCCGGCGGCUCGAGCCCGGGUAAGUGUAAGUAGUCUGCAUGCCGCCGGGCGCCAUGCCUGCAGGUCGACUCUAGAAAACAUG,binding signal,PUM1 PUF domain R3-RSP,1.39 log2 enrichment (interaction score)
GGCUAGAACUAGUGGAUCCCCCGGCGCCCGGCGGCUCGAGCCCGGGUAAGUGUAAAUGGUCUGCAUGCCGCCGGGCGCCAUGCCUGCAGGUCGACUCUAGAAAACAUG,binding signal,PUM1 PUF domain R1-TGE,2.92 log2 enrichment (interaction score)
same,binding signal,PUM1 PUF domain R1-RQE,1.2 log2 enrichment (interaction score)
same,binding signal,PUM1 PUF domain R1-KCT,3.31 log2 enrichment (interaction score)
same,binding signal,PUM1 PUF domain R1-TLE,3.5 log2 enrichment (interaction score)
GGCUAGAACUAGUGGAUCCCCCGGCGCCCGGCGGCUCGAGCCCGGGUAAGUGUCAAUAGUCUGCAUGCCGCCGGGCGCCAUGCCUGCAGGUCGACUCUAGAAAACAUG,binding signal,PUM1 PUF domain R5-KSM,3.66 log2 enrichment (interaction score)
GGCUAGAACUAGUGGAUCCCCCGGCGCCCGGCGGCUCGAGCCCGGGUAAGUGUAAAUCGUCUGCAUGCCGCCGGGCGCCAUGCCUGCAGGUCGACUCUAGAAAACAUG,binding signal,PUM1 PUF domain R1-YTR,6.08 log2 enrichment (interaction score)
same,binding signal,PUM1 PUF domain R1-RQE,2.21 log2 enrichment (interaction score)
same,binding signal,PUM1 PUF domain R1-KCT,6.39 log2 enrichment (interaction score)
GGCUAGAACUAGUGGAUCCCCCGGCGCCCGGCGGCUCGAGCCCGGGUAAGUGUAUAUAGUCUGCAUGCCGCCGGGCGCCAUGCCUGCAGGUCGACUCUAGAAAACAUG,binding signal,PUM1 PUF domain R4-SRI,1.38 log2 enrichment (interaction score)
same,binding signal,PUM1 PUF domain R4-GWP,7.78 log2 enrichment (interaction score)
GGCUAGAACUAGUGGAUCCCCCGGCGCCCGGCGGCUCGAGCCCGGGUAAGUGUAAUUAGUCUGCAUGCCGCCGGGCGCCAUGCCUGCAGGUCGACUCUAGAAAACAUG,binding signal,PUM1 PUF domain R3-RSP,4.96 log2 enrichment (interaction score)
